Laboratory results: PubChem BioAssay (Tox21)
Inconclusive results are not listed. Some compounds were tested as several samples or in several runs, with calls that do not always agree. The source made the active and inactive calls. Unless noted, the call rests on the fitted dose curve; in most records, active means well fitted curve in the direction sought with a large enough effect in the repeat runs; inconclusive means weak or mixed curves; inactive means no such curve, though single readings can be large; an effect the other way counts as inactive or inconclusive.

Columns and labels:
[1] = qHTS assay to identify small molecule antagonists of the thyroid receptor (TR) signaling pathway - cell viability counter screen (AID 743064); further: nearly all actives have a fitted effect of over 50% in size
In short: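 Rat GH3 pituitary tumor cells stably expressing two TR response elements driving luciferase were plated, rested 4 h, then dosed with library compounds and T3 (1 nM final). After 23.5 h at 37 °C, CellTiter-Fluor was added for 30 min and fluorescence recorded.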

[2] = qHTS assay to identify small molecule antagonists of the thyroid receptor (TR) signaling pathway (AID 743065); further: series mostly up to about 70 µM; nearly all actives have a fitted effect of over 55% in size
In short: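 Antagonism measured as loss of luciferase signal in GH3 cells stably carrying a TRE-luciferase reporter, co-treated with compound and T3 (1 nM final) for 23.5 h at 37 C. Viability was read in the same well by CellTiter-Fluor.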

[3] = tested on: thyroid hormone receptor (rat, GH3 cells); assay: qHTS assay to identify small molecule agonists of the thyroid receptor (TR) signaling pathway (AID 743066; calls by dose curve)
[4] = qHTS assay to identify small molecule antagonists of the estrogen receptor alpha (ER-alpha) signaling pathway - cell viability counter screen (AID 743074; calls by dose curve;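 further: HEK293 cells carrying ER-alpha-UAS-bla reporter stimulated with 17beta-estradiol; nearly all actives have a fitted effect of over 45% in size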)
[5] = qHTS assay to identify small molecule antagonists of the estrogen receptor alpha (ER-alpha) signaling pathway using the BG1 cell line - cell viability counter screen (AID 743081);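 further: compound given together with 17beta-estradiol as the ER stimulus; series mostly up to about 70 µM; nearly all actives have a fitted effect of over 45% in size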
Aromatase (Homo sapiens) = Aromatase (Homo sapiens) (UniProt P11511); assay: qHTS assay to identify aromatase inhibitors (AID 743083); further: series mostly up to about 70 µM; nearly all actives have a fitted effect of over 55% in size
Aromatase (Homo sapiens), sequence (P11511 whole entry, looked up): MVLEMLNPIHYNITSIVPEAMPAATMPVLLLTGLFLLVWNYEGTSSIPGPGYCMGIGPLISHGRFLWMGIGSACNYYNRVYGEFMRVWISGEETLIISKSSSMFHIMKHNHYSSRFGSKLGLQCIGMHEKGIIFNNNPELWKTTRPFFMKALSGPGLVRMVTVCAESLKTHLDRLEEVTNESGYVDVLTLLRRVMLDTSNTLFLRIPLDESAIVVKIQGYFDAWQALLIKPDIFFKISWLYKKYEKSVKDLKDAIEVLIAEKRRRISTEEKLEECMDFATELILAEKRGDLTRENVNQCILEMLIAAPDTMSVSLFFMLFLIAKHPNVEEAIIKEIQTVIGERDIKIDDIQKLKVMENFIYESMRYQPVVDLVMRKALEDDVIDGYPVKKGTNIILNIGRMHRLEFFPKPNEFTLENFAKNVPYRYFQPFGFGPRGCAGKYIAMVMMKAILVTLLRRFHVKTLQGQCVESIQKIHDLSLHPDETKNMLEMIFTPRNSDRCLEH

[6] = qHTS assay to identify aromatase inhibitors - cell viability counter screen (AID 743084);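 further: cells stimulated with testosterone during compound exposure; nearly all actives have a fitted effect of over 55% in size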
[7] = qHTS assay to identify small molecule that activate the aryl hydrocarbon receptor (AhR) signaling pathway - cell viability counter screen (AID 743086);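 further: HepG2 liver cells carrying the AhR DRE luciferase reporter; series mostly up to about 70 µM; nearly all actives have a fitted effect of over 45% in size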
In short: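 Cytotoxicity counter screen: CellTiter-Fluor signal (30 min, 37 C) in 4000 HepG2 cells/well carrying the DRE-luciferase reporter, following 24 h compound exposure at 37 C.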

[8] = target: Peroxisome proliferator-activated receptor gamma (Homo sapiens) (UniProt P37231); assay: qHTS assay to identify small molecule agonists of the peroxisome proliferator-activated receptor gamma (PPARg) signaling pathway (AID 743094; active means well fitted activation curve with a large enough effect in the signal ratio in the repeat runs, not every such curve was filed as active; the % refers to the signal ratio)
Peroxisome proliferator-activated receptor gamma (Homo sapiens), sequence (P37231 whole entry, looked up): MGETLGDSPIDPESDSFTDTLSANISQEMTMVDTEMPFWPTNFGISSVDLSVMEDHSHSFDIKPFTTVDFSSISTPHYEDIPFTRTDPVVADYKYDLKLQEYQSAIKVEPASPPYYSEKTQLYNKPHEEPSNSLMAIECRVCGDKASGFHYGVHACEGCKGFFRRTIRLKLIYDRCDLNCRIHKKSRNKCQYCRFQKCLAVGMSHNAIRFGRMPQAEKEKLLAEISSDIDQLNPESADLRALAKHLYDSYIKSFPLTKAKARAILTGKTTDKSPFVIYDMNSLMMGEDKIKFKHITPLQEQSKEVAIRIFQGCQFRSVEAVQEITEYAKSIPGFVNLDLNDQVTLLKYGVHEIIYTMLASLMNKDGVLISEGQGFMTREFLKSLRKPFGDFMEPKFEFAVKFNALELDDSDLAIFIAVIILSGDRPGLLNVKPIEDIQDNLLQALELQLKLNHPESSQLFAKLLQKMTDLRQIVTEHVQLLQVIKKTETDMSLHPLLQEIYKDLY
In short: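 Cell-based bla reporter, HEK293H background, PPARg-driven UAS. Pre-incubation 5 h, 37C, 5% CO2. Compound 17 h, 37C. Substrate 1 h RT; fluorescence.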

[9] = target: Peroxisome proliferator-activated receptor gamma (Homo sapiens) (UniProt P37231); assay: qHTS assay to identify small molecule antagonists of the peroxisome proliferator-activated receptor gamma (PPARg) signaling pathway (AID 743191; calls by dose curve; further: series mostly up to about 63 µM; nearly all actives have a fitted effect of over 30% in size)
In short: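 Beta-lactamase reporter under UAS control in HEK293H PPARg-bla cells; compound treatment 17 h at 37C. Read-out: fluorescence intensity after 1 h room-temperature incubation with LiveBLAzer B/G FRET substrate.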

[10] = qHTS assay to identify small molecule antagonists of the peroxisome proliferator-activated receptor gamma (PPARg) signaling pathway - cell viability counter screen (AID 743194); further: nearly all actives have a fitted effect of over 55% in size
In short: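 Viability was measured as CellTiter-Glo luminescence in GeneBLAzer PPARg UAS-bla HEK293H cells. These cells had been exposed 17 h at 37 C to compounds together with rosiglitazone at 50 nM final, with the beta-lactamase readout taken in the same wells.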

[11] = qHTS assay for small molecule agonists of the antioxidant response element (ARE) signaling pathway (AID 743202; active means well fitted activation curve with a large enough effect in the signal ratio in the repeat runs, not every such curve was filed as active; the % refers to the signal ratio)
In short: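 After 16 hours of compound treatment at 37 C, HepG2 cells with a stably integrated ARE-driven beta-lactamase reporter were loaded 2 hours at room temperature with LiveBLAzer B/G FRET substrate and fluorescence intensity measured.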

[12] = qHTS assay for small molecule activators of the heat shock response signaling pathway - cell viability counter screen (AID 743209); further: nearly all actives have a fitted effect of over 50% in size
In short: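 Same-well multiplex: after 2.5 h room-temperature incubation with LiveBLAzer B/G substrate and fluorescence reading, CellTiter-Glo reagent was added to HSE-bla HeLa cells that had received compound for 5 h at 37 C; luminescence read after 30 min.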

[13] = target: Aryl hydrocarbon receptor (Homo sapiens) (UniProt P35869); assay: qHTS assay to identify small molecule that activate the aryl hydrocarbon receptor (AhR) signaling pathway (AID 743085);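 further: HG2L7.5c1 human HepG2 liver cells with stably integrated DRE-driven firefly reporter; series mostly up to about 70 µM; nearly all actives have a fitted effect of over 15% in size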
Aryl hydrocarbon receptor (Homo sapiens), sequence (P35869 whole entry, looked up): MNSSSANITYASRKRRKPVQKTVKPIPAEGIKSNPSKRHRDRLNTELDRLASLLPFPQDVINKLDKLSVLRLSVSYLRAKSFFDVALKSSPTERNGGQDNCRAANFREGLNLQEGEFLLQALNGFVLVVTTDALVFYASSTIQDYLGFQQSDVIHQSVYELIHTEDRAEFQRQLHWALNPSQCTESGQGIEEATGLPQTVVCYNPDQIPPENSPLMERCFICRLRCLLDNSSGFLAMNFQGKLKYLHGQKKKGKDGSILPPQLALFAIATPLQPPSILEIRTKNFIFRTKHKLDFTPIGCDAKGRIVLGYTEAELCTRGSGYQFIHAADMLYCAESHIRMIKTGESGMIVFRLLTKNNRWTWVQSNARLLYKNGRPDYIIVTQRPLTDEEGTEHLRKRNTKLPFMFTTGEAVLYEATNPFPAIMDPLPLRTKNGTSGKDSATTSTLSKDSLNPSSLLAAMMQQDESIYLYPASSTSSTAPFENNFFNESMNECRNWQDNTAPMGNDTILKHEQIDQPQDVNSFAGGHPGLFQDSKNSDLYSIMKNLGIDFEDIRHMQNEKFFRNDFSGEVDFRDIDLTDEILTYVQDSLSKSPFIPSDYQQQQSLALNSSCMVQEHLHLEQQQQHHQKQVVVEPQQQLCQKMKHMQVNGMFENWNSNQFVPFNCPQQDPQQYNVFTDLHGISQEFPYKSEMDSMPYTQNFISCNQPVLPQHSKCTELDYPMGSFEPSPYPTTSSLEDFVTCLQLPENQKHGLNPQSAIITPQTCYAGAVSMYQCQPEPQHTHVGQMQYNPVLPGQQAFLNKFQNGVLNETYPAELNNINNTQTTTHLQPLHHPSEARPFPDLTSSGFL
In short: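 Compounds were tested in HepG2 hepatocellular carcinoma cells harbouring a stably integrated luciferase gene under control of 20 DREs. Increased reporter signal after 24 h treatment at 37C was taken as AhR activation.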

[14] = qHTS assay for small molecule agonists of the antioxidant response element (ARE) signaling pathway - cell viability counter screen (AID 743203; calls by dose curve; further: nearly all actives have a fitted effect of over 55% in size)
In short: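 Measured in the same wells as the beta-lactamase ARE reporter, this read-out is CellTiter-Glo luminescence from HepG2 ARE-bla cells given compounds for 16 hrs.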

[15] = target: Estrogen receptor (Homo sapiens) (UniProt P03372); assay: qHTS assay to identify small molecule antagonists of the estrogen receptor alpha (ER-alpha) signaling pathway (AID 743069; active means well fitted curve in the direction sought with a large enough effect in the signal ratio in the repeat runs, not every such curve was filed as active; the % refers to the signal ratio)
Estrogen receptor (Homo sapiens), sequence (P03372 whole entry, looked up): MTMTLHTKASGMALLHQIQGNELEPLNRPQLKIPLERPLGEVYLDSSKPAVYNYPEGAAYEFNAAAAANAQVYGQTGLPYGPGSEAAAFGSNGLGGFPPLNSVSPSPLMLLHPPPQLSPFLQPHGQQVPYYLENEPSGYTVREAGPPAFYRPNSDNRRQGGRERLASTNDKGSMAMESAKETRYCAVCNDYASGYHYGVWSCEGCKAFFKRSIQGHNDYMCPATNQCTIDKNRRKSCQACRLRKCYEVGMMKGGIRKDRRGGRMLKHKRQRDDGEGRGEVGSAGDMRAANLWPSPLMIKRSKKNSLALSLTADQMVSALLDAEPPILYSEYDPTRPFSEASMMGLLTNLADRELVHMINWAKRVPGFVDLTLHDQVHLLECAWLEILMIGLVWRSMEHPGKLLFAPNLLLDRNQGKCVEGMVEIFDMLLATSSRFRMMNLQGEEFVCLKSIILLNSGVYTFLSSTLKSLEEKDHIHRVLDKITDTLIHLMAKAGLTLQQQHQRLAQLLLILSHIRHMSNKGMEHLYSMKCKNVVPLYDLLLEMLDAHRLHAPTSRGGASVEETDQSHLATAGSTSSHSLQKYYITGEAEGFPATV
In short: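 Antagonist mode: compounds in DMSO were co-added with 17beta-estradiol to ER-alpha-bla HEK293 cells (2% charcoal-stripped serum) and left 18 h at 37C. Reporter inhibition was measured as FRET fluorescence after 2 h LiveBLAzer substrate at room temperature.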

[16] = target: Estrogen receptor (Homo sapiens) (UniProt P03372); assay: qHTS assay to identify small molecule agonists of the estrogen receptor alpha (ER-alpha) signaling pathway (AID 743075; calls by dose curve;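 further: HEK293 GripTite cells with ER-alpha and UAS-driven beta-lactamase reporter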)
[17] = target: Estrogen receptor (Homo sapiens) (UniProt P03372); assay: qHTS assay to identify small molecule agonists of the estrogen receptor alpha (ER-alpha) signaling pathway using the BG1 cell line (AID 743079); further: nearly all actives have a fitted effect of over 20% in size
[18] = qHTS assay to identify small molecule antagonists of the estrogen receptor alpha (ER-alpha) signaling pathway using the BG1 cell line (AID 743080; calls by dose curve;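 further: BG1 cells stimulated with 17beta-estradiol alongside compound; series mostly up to about 70 µM; nearly all actives have a fitted effect of over 25% in size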)
In short: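 Luciferase inhibition measured with ONE-Glo after 30 min at RT in BG1Luc4E2 cells given test compounds and 17beta-estradiol for 21.5 h at 37 C; CellTiter-Fluor viability read in the same wells beforehand.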

[19] = qHTS assay for small molecule activators of the heat shock response signaling pathway (AID 743210; active means well fitted activation curve with a large enough effect in the signal ratio in the repeat runs, with a control signal flat, not every such curve was filed as active; the % refers to the signal ratio; further: series mostly up to about 63 µM)
In short: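 Compound exposure lasted 5 h at 37 C in HeLa cells carrying a heat-shock-element-driven beta-lactamase reporter. Read-out: fluorescence intensity after 2.5 h room-temperature loading with LiveBLAzer B/G FRET substrate.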

Measured: Potency

CN(C)c1ccc(Cc2ccc(N(C)C)cc2)cc1
not listed: [13] | [14] | [15] | [16] | [17] | [18] | [19]
inactive: all other assays above

CCCOC(=O)c1ccccc1
not listed: [9] | [11] | [15] | [16] | [17] | [18] | [19]
inactive: all other assays above

CC(CCl)OP(=O)(OC(C)CCl)OC(C)CCl (stereo unspecified)
not listed: [1] | [2] | [3]
inactive: all other assays above

OCc1cccc(Oc2ccccc2)c1
not listed: [9] | [15] | [16] | [17] | [18]
inactive: all other assays above

O=S(=O)(O)c1ccccc1
not listed: [8] | [9] | [11] | [15] | [16] | [17] | [18]
inactive: all other assays above

C=Cc1ccc(C)cc1
not listed: [1] | [4] | [11] | [15] | [16] | [17] | [18]
inactive: all other assays above

CCCCCCCCCCCCCCCC(=O)OC(C)C
inactive: [1] | [2] | [3] | [4] | [5] | [7] | [11] | [14] | [12]

CN/C(=C\[N+](=O)[O-])NCCSCc1csc(CN(C)C)n1
not listed: [10] | [13] | [15] | [16] | [17] | [18]
inactive: all other assays above

C[C@]12CC[C@@H]3c4ccc(O)cc4CC[C@H]3[C@@H]1C[C@@H](O)[C@@H]2O
not listed: [10] | [14] | [15] | [16] | [17] | [18]
inactive: all other assays above

CCOC(=O)n1ccn(C)c1=S
not listed: [1] | [2] | [3] | [10] | [14] | [18]
inactive: all other assays above

CN1C(=O)CC[C@H]1c1cccnc1
not listed: [2] | [3] | [14] | [15] | [16] | [17] | [18] | [19]
inactive: all other assays above

c1ccc(Oc2ccccc2)cc1
not listed: [8] | [9] | [14] | [15] | [16] | [17] | [18] | [19]
inactive: all other assays above

COc1ccc(OC)cc1
not listed: [2] | [3] | [4] | [10] | [18]
inactive: all other assays above

COc1ccc(C)cc1N
not listed: [1] | [10] | [13] | [14] | [18] | [19]
inactive: all other assays above

NC(=S)NNC(N)=S
not listed: [10] | [11] | [15] | [16] | [17] | [18] | [19]
inactive: all other assays above

CC(C)OP(=O)(CP(=O)(OC(C)C)OC(C)C)OC(C)C
not listed: [1] | [11] | [14] | [15]
inactive: all other assays above

N#Cc1ccccc1
not listed: [10] | [11] | [14] | [15] | [16] | [17] | [18] | [19]
inactive: all other assays above

C=C(C)[C@H]1CC=C(C)C(=O)C1
not listed: [9] | [11] | [15] | [16] | [17] | [18]
inactive: all other assays above

CC(O)CC(C)(C)O (stereo unspecified)
inactive: [1] | [2] | [3] | [5] | Aromatase (Homo sapiens) | [6] | [13] | [7] | [8] | [12] | [19]

N[C@H](Cc1c[nH]c2ccccc12)C(=O)O
not listed: [11] | [13] | [15] | [16] | [17] | [18]
inactive: all other assays above
